Data taken from ChEMBL document CHEMBL3988442, “University of Dundee, Small-Polar-MMV Screening Library” (2021).
For some assays here: Results with a measured potency or affinity are listed apart.

What was measured:
Parameters in all cases: scale not given: direction of the effect not stated beside the values
[1] = molecular target: Protein translocase subunit SecA (Escherichia coli (strain K12)) (UniProt P10408); assay: Assay to Identify E. coli SecA ATPase Inhibitors; format: functional; settings: 30 µM
Sequence of Protein translocase subunit SecA (Escherichia coli (strain K12)) (P10408 whole entry): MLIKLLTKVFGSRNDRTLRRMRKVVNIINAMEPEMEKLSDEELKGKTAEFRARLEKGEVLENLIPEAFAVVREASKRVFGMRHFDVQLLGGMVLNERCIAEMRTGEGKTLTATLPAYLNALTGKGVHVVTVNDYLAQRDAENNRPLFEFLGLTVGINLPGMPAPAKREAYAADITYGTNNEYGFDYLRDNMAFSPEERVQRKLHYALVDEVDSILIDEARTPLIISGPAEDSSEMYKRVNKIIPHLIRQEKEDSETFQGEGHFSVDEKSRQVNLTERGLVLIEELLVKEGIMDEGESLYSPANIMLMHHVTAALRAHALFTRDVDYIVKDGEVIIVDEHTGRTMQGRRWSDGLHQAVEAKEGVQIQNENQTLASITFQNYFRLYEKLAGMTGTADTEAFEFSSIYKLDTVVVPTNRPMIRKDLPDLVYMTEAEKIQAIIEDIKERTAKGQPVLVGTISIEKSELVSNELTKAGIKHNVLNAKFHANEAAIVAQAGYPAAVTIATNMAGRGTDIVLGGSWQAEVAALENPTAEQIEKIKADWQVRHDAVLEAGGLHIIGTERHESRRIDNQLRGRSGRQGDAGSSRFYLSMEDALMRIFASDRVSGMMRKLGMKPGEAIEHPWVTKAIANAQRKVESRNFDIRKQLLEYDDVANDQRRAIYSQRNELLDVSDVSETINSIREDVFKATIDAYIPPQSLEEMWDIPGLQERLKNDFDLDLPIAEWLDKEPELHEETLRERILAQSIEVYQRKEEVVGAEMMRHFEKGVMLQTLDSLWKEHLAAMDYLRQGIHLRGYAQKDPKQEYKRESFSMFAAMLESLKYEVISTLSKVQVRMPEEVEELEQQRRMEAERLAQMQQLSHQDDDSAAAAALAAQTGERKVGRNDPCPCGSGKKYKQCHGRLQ

[2] = molecular target: T1, Ubiquitin-activating enzyme e1, putative (Leishmania donovani (strain BPK282A1)) (UniProt E9BSI1); assay: Leishmania donovani Ubiquitin Activating Enzyme (LdE1); format: functional; settings: 30 µM
T1 sequence (whole entry): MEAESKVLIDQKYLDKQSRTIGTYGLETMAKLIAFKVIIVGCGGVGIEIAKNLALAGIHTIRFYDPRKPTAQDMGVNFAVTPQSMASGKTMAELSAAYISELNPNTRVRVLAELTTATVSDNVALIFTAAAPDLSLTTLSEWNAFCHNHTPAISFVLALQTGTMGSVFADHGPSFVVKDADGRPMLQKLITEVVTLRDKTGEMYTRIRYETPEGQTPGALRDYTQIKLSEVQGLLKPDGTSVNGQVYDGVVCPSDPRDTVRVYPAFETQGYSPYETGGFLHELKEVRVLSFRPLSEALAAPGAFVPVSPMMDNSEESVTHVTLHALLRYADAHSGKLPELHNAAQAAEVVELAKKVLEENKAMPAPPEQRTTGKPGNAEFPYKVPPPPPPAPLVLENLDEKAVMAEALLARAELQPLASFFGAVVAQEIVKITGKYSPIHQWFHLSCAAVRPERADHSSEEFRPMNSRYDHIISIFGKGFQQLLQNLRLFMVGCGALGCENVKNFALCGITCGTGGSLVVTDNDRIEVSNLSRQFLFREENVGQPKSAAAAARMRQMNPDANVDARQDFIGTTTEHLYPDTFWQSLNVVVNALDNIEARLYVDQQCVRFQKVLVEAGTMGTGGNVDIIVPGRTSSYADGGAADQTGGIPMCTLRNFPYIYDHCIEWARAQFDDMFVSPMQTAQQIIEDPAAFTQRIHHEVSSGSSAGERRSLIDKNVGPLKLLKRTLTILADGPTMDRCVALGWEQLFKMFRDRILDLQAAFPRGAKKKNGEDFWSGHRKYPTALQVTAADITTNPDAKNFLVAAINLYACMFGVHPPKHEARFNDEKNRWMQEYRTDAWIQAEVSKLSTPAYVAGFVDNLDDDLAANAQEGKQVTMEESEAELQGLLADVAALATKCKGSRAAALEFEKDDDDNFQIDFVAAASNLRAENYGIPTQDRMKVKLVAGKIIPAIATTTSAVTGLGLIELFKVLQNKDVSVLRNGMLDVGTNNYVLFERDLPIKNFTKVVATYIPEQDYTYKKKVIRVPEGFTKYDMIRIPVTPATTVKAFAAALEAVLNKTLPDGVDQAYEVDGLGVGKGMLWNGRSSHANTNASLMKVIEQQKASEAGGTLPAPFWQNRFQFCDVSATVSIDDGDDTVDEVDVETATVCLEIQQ

[3] = molecular target: AMP-activated protein kinase, AMPK (Homo sapiens) (UniProt P54646+O43741+P54619+Q9UGJ0+Q9Y478+Q13131+Q9UGI9); assay: AMP-dependent Kinase enzyme assay. An in vitro enzyme assay that detects ADP turnover that is directly proportional to AMPK activity. This uses naive AMPK that is activated during the assay with MK-8722; format: functional; settings: 30 µM
[4] = molecular target: Sialic acid-binding Ig-like lectin 9 (Homo sapiens) (UniProt Q9Y336); assay: Hs-Siglec9 ALPHAscreen SOP 20170721; settings: 10 µM
Sequence of Sialic acid-binding Ig-like lectin 9 (Homo sapiens) (Q9Y336 whole entry): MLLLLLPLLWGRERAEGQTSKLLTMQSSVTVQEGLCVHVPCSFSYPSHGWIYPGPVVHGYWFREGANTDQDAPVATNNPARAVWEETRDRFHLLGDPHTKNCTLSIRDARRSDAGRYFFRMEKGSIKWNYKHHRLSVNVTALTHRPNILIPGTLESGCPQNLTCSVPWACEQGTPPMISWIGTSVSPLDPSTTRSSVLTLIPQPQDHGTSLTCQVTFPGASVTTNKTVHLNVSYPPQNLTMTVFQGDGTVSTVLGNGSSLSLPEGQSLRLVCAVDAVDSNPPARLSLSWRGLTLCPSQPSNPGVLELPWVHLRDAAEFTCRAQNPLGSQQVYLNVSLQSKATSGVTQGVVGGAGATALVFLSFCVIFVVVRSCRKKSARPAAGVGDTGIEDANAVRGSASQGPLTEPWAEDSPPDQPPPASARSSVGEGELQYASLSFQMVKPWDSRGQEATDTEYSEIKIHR

Trypanosoma cruzi = assay: Trypanosoma cruzi phosphomannomutase and mannose-1-phosphate guanylyltransferase assay; format: functional; settings: 10 µM
[5] = molecular target: T2, Arginase-2, mitochondrial (Homo sapiens) (UniProt P78540); assay: in vitro enzyme assay to detect the production of urea directly proportional to the activity of Arginase II; format: functional; settings: 33.3 µM; note: in the data most compounds retested in dose-response had high values
T2 sequence (whole entry): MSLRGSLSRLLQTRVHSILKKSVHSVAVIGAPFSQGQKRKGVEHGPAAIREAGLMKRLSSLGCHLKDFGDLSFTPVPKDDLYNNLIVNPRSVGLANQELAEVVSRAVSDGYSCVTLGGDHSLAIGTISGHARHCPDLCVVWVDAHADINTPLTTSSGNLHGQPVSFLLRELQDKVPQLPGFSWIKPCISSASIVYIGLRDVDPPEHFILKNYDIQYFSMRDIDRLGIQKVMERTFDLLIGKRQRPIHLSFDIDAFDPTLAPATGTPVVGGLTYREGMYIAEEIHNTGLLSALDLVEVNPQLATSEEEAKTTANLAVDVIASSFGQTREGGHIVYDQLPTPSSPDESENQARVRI

[6] = molecular target: T3, Proteasome subunit beta (Trypanosoma cruzi) (UniProt O96673); assay: Trypanosoma cruzi proteasome chymotrypsin-like activity (TcProtChymo) assay.; note: in the data most compounds retested in dose-response had high values; format: functional; settings: 9.37 µM
T3 sequence (whole entry): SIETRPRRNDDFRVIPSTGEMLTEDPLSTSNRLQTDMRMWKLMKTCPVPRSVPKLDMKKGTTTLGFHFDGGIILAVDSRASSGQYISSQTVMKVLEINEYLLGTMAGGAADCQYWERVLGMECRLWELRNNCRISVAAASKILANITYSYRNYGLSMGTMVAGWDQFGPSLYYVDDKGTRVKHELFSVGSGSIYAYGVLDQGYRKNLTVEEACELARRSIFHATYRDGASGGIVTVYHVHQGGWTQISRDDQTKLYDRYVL

Homo sapiens = species: Homo sapiens; assay: To identify inhibition of the IFN signalling (Jak-Stat) pathway via expression of an eGFP reporter gene under the control of an IFN-stimulated response element (ISRE) containing MxA promoter.; format: functional; settings: 30 µM
[7] = molecular target: T4, Tyrosyl-tRNA synthetase, putative (Trypanosoma cruzi (strain CL Brener)) (UniProt Q4DSP6); assay: Trypanosoma cruzi tyrosyl tRNA synthetase (TcYRS) _High Tyrosine SOP; format: functional; settings: 30 µM; note: in the data most compounds retested in dose-response had high values
T4 sequence (whole entry): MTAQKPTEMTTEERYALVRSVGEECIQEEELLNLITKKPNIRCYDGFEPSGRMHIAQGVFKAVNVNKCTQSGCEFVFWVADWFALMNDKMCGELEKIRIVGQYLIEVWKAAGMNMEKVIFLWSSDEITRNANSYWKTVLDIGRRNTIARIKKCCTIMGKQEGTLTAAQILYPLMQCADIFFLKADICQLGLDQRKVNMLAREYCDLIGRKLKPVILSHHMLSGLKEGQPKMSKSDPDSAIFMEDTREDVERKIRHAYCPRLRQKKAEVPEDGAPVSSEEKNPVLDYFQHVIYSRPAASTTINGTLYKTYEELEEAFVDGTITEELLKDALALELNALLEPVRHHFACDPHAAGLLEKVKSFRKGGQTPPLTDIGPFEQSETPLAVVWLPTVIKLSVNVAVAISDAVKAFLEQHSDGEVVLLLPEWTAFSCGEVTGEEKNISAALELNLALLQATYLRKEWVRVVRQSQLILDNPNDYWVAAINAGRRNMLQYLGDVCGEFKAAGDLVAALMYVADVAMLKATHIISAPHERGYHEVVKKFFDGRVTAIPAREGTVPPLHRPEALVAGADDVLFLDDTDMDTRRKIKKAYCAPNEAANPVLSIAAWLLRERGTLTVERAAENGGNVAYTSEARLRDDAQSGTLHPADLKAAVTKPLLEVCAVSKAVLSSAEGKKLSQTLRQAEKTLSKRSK

[8] = molecular target: T4, Tyrosyl-tRNA synthetase, putative (Trypanosoma cruzi (strain CL Brener)); assay: Trypanosoma cruzi tyrosyl tRNA synthetase (TcYRS) SOP; format: functional; settings: 30 µM
[9] = molecular target: Chromo domain-containing protein 1 (Saccharomyces cerevisiae (strain ATCC 204508 / S288c) (Baker's yeast)) (UniProt P32657); assay: ScCHD-1 Enzyme Inhibition Assay; format: functional; settings: 30 µM; note: in the data most compounds retested in dose-response had high values
Sequence of Chromo domain-containing protein 1 (Saccharomyces cerevisiae (strain ATCC 204508 / S288c) (Baker's yeast)) (P32657 whole entry, the tested form may be a part): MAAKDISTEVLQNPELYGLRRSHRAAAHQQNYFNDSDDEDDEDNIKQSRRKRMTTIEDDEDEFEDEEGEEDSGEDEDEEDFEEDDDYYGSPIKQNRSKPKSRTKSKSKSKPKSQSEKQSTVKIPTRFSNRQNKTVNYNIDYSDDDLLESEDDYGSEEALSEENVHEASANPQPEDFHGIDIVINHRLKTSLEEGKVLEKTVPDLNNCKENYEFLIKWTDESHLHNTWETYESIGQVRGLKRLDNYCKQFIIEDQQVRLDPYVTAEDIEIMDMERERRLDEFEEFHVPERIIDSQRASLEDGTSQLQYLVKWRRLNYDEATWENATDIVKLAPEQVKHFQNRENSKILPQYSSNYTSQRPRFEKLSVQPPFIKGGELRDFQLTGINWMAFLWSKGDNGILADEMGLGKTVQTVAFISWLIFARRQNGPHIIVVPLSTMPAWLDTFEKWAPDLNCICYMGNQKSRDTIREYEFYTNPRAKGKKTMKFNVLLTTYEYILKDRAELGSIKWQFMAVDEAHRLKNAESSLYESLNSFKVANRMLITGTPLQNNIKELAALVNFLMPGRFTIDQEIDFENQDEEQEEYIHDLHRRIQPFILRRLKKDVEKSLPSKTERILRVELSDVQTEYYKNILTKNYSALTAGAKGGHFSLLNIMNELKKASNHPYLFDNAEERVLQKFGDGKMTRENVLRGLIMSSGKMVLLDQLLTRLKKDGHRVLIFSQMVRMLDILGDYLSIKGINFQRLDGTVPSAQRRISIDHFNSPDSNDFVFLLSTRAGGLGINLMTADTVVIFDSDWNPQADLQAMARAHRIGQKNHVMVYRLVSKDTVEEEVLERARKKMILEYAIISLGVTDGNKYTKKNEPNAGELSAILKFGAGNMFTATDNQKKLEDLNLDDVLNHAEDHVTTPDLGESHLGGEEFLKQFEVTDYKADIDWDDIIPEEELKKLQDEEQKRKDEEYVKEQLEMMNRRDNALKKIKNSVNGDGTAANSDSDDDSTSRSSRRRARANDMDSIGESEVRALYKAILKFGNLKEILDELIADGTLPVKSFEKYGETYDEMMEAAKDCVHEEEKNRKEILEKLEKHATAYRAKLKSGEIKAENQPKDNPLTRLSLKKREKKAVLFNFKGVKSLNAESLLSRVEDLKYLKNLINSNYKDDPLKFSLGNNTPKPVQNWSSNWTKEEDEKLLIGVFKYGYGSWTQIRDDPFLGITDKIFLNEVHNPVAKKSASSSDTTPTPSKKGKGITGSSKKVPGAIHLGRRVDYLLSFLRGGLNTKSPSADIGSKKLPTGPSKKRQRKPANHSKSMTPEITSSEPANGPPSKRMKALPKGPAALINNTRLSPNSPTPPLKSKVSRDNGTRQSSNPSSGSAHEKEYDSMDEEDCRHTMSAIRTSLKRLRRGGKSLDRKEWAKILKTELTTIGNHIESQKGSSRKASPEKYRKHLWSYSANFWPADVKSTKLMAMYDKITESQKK

Compound	Percent Effect [1]	Percent Effect [2]	Percent Effect [3]	Percent Effect [4]	Percent Effect (Trypanosoma cruzi)	Percent Effect [5]	Percent Effect [6]	Percent Effect (Homo sapiens)	Percent Effect [7]	Percent Effect [8]	Percent Effect [9]
Cc1ccccc1CC1(CO)CCCN(c2ncccc2C#N)C1 (stereo not drawn)	-2.63%	0%	3.1%	0.621%	-5.21%	1.43%	17.1%	27.8%	3.7%	7.32%	-1.78%
C[C@@H]1CN(C(=O)c2ccc(C#N)nc2)CC[C@@]1(O)C1CCOCC1	-2.31%	5.41%	-1.11%	17.6%	6.18%	10.5%	3.45%	14.3%	5.82%	9.76%	-1.75%
COC(=O)c1ccc2ccn(CC3CCNC3)c(=O)c2c1 (stereo not drawn)	-1.56%	24.7%	-24.1%	16.4%	4.31%	2.27%	21.8%	6.65%	6.45%	20%	-5.95%
CC(C)CCN1CCNC(=O)C1CC(=O)N1CCc2sccc2C1 (stereo not drawn)	-4.93%	0%	0.663%	4.62%	3.44%	-15.2%	1.17%	-17.6%	4.3%	8.64%	1.1%
COC(=O)CCNC(=O)C1CC(=O)N(C2CCCC2)C1 (stereo not drawn)	-4.42%	-2.7%	-0.395%	-6.64%	-0.781%	-2.08%	5.83%	-6.8%	1.98%	6.1%	-2.5%
Cc1cnn(CCC(=O)N2CCCN(c3ncccc3C#N)CC2)c1	-7.15%	19%	-1.68%	6.67%	-1.74%	-0.215%	9.61%	-1.81%	4.17%	20.2%	-30.4%
CCCS(=O)(=O)N1CCOCC2(CCN(c3ccccn3)C2)C1 (stereo not drawn)	-1.74%	1.33%	-1.28%	4.69%	-6.88%	1.58%	3.88%	3.94%	-3.17%	5.13%	-4.27%
CC(C)Oc1cccc(C(=O)C2CCCN(C(=O)c3ccccn3)C2)c1 (stereo not drawn)	-2.58%	0%	-1.81%	4.35%	-2.12%	-1.91%	14.3%	5%	0.529%	2.44%	-1.58%
Cc1nc(C2CCCN2Cc2nnc(C3CC3)o2)no1 (stereo not drawn)	-2%	2.7%	4.19%	3.15%	-1.21%	-0.554%	17.2%	16.6%	9.9%	18.3%	-3.91%
CNc1cncc(C2CCCN2Cc2ccccc2OCC(=O)O)n1 (stereo not drawn)	-4.52%	-52.7%	7.74%	0.809%	-3.75%	-2.55%	9.52%	5.72%	1.07%	3.9%	0.143%
Cc1ccc(C(C)NC(=O)Cc2c(C)nc3c(c2C)c(=O)[nH]n3C)o1 (stereo not drawn)	-4.2%	7.79%	1.79%	9.22%	1.08%	-11%	10.7%	1.96%	1.07%	6.17%	1.13%
Cc1cnc(CN(C)CC2CCCN2c2cccnn2)cn1 (stereo not drawn)	1.21%	15.6%	-9.07%	-13.5%	1.27%	-5.26%	17.1%	4.87%	6.67%	25.9%	-25.4%
COc1ccc(C2CCCN2C(=O)c2cc3c([nH]c2=O)CCC3)cc1 (stereo not drawn)	-6.57%	5.41%	2.86%	-3.27%	-2.73%	4.58%	17.5%	-1.92%	11.9%	8.54%	-6.14%
